Experimental data: PubChem BioAssay (Tox21)
Inconclusive results are not listed. Calls of active or inactive are those of the source. Calls come from the whole dose curve; as a rule, active = well fitted activation curve with a large enough effect in the repeat runs; inconclusive = weak or mixed curves; inactive = no such curve, though single readings can be large or run the other way.

target: Nuclear receptor subfamily 1 group I member 3 (Homo sapiens) (UniProt Q14994); assay: qHTS assay to identify small molecule agonists of the constitutive androstane receptor (CAR) signaling pathway (AID 1224839); conditions: HepG2 hCAR CYP2B6-luciferase, agonist mode, 24 h; series mostly up to 92.4 µM; activation: at the top concentration; note: nearly all actives have a fitted effect of over 15% in size;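 for activation: HepG2 cells stably carrying human CAR and a CYP2B6 luciferase reporter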
How it was run: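 Stable hCAR/CYP2B6-2.2kb HepG2 line in DMEM with 10% FBS; compounds (15 concentrations) and 0.75 uM PK11195 final, 24 h at 37 C/5% CO2, then ONE-Glo luminescence after 30 min.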
% is set by controls: 0 for no effect and ±100 for the full control effect; potency is the fitted concentration of half-maximal effect.

Nuclear receptor subfamily 1 group I member 3 (Homo sapiens), sequence (Q14994 whole entry, looked up): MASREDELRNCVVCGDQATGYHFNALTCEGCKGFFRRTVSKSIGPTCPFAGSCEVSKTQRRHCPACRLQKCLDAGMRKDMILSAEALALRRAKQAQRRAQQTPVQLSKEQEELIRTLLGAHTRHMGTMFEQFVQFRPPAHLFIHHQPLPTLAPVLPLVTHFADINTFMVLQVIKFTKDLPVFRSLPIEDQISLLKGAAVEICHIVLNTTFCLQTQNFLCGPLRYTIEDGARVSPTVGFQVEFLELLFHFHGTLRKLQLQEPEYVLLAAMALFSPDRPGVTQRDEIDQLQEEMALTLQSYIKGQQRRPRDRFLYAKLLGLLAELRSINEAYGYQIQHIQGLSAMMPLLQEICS

| SMILES | activation | Potency |
| --- | --- | --- |
| Nc1ccc(C(=O)OCC(O)CO)cc1 (stereo not given) | 2.29% [at 42.5 µM] (inactive) |  |
| C=CCOC(=O)c1ccc(C(=O)OCC=C)c(C(=O)OCC=C)c1 | 2.94% (inactive) |  |
| F[Si-2](F)(F)(F)(F)F | -7.65% (inactive) |  |
| CCOc1ccc(NC(=O)OC(C)C)cc1OCC | -1.75% (inactive) |  |
| CCN(Cc1cccc(S(=O)(=O)O)c1)c1ccccc1 | -0.326% (inactive) |  |
| CC(=O)c1ccc(OCC(=O)N2CCCCC2)cc1 |  | 18.8 µM (active) |
| CCCCCCCCCOCC1CO1 (stereo not given) | 10.2% (inactive) |  |
| CC1=NN(c2ccc(S(=O)(=O)O)cc2)C(=O)C1N=Nc1ccccc1 (stereo not given) | 10.8% (inactive) |  |
| O=C(/C=C/c1ccccc1)NCCO | 1.84% [at 42.5 µM] (inactive) |  |
| CC(C)(CO)[C@@H](O)C(=O)NCCCO | -2.79% [at 42.5 µM] (inactive) |  |
| CC(=O)N1CCN(c2ccc(O)cc2)CC1 | 0.901% [at 42.5 µM] (inactive) |  |
| O=S(=O)(O)SSS(=O)(=O)O | -2.83% (inactive) |  |
| COc1cc([N+](=O)[O-])ccc1N | 0.928% (inactive) |  |
| CC(C)C(=O)Nc1cccc(C(F)(F)F)c1 | 7.87% [at 42.5 µM] (inactive) |  |
| CCNC(=O)/C=C/c1cccc(Br)c1 |  | 26.6 µM (active) |
| C1=C\CC/C=C\CC/1 | -1.43% (inactive) |  |
| O=C1c2ccccc2-c2ccccc21 | 9.48% (inactive) |  |
| CCCCC(CC)CNC(=O)CC(C)OC(=O)CCC(=O)O (stereo not given) | 0.305% [at 42.5 µM] (inactive) |  |
| Cc1ccc2c(c1)c1c3n2CCNC3CCC1 (stereo not given) | -9.78% [at 42.5 µM] (inactive) |  |
| CC(=O)c1ccc2c(c1)CCCC2 | 3.69% (inactive) |  |
